Most compounds without a hit are left out; they make up all but 2.2% or so of the library.
Mito fusion act: qHTS Assay for Small Molecule Inhibitors of Mitochondrial Division or Activators of Mitochondrial Fusion. S. cerevisiae fusion-defective mutant growth rescue, CellTiterGlo 48 h. Potency, µM (highest dose often 46.1 µM), for inactives: top-dose growth rescue (activation), actives largely listed as activators. 320,000 compounds, 0.23% hits. AID 485298, 2010; also: % of control where 0% means no effect; nearly all actives have a fitted effect of over 45% in size
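Compounds are tested for their ability to restore growth of mitochondrial fusion-defective yeast strains at non-permissive 37C in YPEG medium over 48 hours. Viability is quantified by luciferase luminescence.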
TDP43 rescue: qHTS of TDP-43 Inhibitors. TDP-43 expressing yeast growth rescue, BacTiter-Glo, 24 h. Potency, µM (top dose mostly 46.1 µM), for inactives: at the highest dose growth rescue (activation), usual class: activators. 410,000 compounds, 1.8% hits. AID 652104, 2013; also: % of control where 0% means no effect; nearly all actives have a fitted effect of over 50% in size
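In this qHTS, compounds that restore growth of yeast expressing TDP-43 appear as activators. Cells (OD600=0.02, galactose medium, raffinose-pregrown) are incubated with compound 24 hr at 30 deg C and growth is quantified by BacTiter-Glo.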
aSyn rescue: qHTS of alpha-syn Inhibitors; Yeast expressing alpha-synuclein, growth rescue, BacTiter-Glo, 24 h; 370,000 compounds, 0.14% hits; Potency, µM (series often up to 46.1 µM), for inactives: at the highest dose growth rescue (activation), most hits filed as activators; also: % of control where 0% means no effect; nearly all actives have a fitted effect of over 65% in size
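Screening used galactose-induced yeast with toxic alpha-synuclein levels, exposed to compound for 24 hr at 30 deg C. Cell growth, read with BacTiter-Glo luminescence, gave the measured signal.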
ERG Ets-DNA blk: qHTS for Small Molecule Inhibitors of the ERG Ets/DNA interaction | fluorescence polarization, His-ERG Ets domain / labelled DNA | 370,000 compounds, 0.028% hits | AID 624246, 2012 | Potency, µM (series often up to 76.9 µM), for inactives: top-dose FP activity, negative = inhibition, most hits filed as inhibitors | Transcriptional regulator ERG (Homo sapiens), P11308; active = well fitted inhibition curve with a large enough effect in the polarisation, with a control signal flat; inconclusive = small, poorly fitted or top-dose-only effect, or effect the other way, or a change in a side signal; inactive = no such curve, though single readings can be large or run the other way; the % refers to the polarisation;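 also: polarization taken with two DNA probes labelled with fluorescein and Texas red; % of control where 0% means no effect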
Target sequence (P11308 whole entry, looked up, the tested form may be a part): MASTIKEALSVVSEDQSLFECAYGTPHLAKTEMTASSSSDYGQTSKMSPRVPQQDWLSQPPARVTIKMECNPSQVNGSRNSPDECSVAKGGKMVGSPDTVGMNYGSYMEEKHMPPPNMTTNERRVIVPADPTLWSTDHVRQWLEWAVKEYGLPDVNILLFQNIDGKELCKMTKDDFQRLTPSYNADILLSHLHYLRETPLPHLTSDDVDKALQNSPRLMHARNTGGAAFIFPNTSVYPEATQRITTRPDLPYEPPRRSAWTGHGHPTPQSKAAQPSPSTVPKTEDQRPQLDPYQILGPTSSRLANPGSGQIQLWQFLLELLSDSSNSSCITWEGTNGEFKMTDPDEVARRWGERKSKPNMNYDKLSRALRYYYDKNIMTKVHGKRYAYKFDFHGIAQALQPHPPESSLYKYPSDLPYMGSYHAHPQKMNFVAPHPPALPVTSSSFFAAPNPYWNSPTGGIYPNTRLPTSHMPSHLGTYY
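His-tagged ERG Ets domain (1 uM in the protein solution; 300mM KCl, 50mM Tris-HCl, 1mM EDTA, 1mM DTT, pH 7.5) received compound, then a probe mix of 5 nM fluorescein-DNA and 100nM Texas-615-DNA. Fluorescence polarization was read for both dyes.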
Abeta yeast res: qHTS for compounds that reverse cellular toxicity of Amyloid beta (A-beta) peptide in yeast: Primary Screen. yeast expressing A-beta42, growth rescue, OD600, 48 h; response scale: 0% DMSO, 100% iron-clioquinol control. Potency, µM (highest dose often 46.1 µM), most hits filed as activators. 410,000 compounds, 0.063% hits. AID 1347071, 2019; also: nearly all actives have a fitted effect of over 55% in size
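Yeast A-beta toxicity model in growth medium with pinned compounds, 48 h at 30 C; growth read as absorbance at 600 nm. Normalized to FeCl3/clioquinol equimolar mix (positive) and DMSO (negative).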
FUS suppressor: qHTS for Suppressors of FUS Proteinopathy: Primary screen using FUS-linked yeast assay; S. cerevisiae FUS-expressing, growth rescue, OD600, 24 h; AID 1347120, 2019; 390,000 compounds, 0.24% hits; Potency, µM (doses to about 76.6 µM), usual class: activators;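 also: plate controls were DMSO vehicle for no effect and reference control for full effect; nearly all actives have a fitted effect of over 55% in size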
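Steps: raffinose overnight preculture; dilution to OD 0.005 in 2% galactose minimal medium; compound addition (concentration series); 24hr at 30C, 99% humidity; absorbance read at 600 nm.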
* hit, by the source's call; i = inactive; ? = inconclusive; / = no result shown; [ ] = dose if it differs, or a comment. Unless noted, calls follow the shape of the dose curve; as a rule, active = well fitted curve in the direction sought with a large enough effect; inconclusive = small, poorly fitted or top-dose-only effect, or another doubt; inactive = no such curve, though single readings can be large; an effect the other way counts as inactive or inconclusive. Potency is read from the fitted curve at half-maximal effect.

SMILES | Mito fusion act | TDP43 rescue | aSyn rescue | ERG Ets-DNA blk | Abeta yeast res | FUS suppressor
CCCC(c1nnnn1C(C)(C)C)N1CCN(c2ccccc2)CC1 (configuration not stated) | 10µM* | -26% | 1% | -8% | i | i
CCOc1ccc(NS(=O)(=O)c2ccc(-c3cnc(C4CC4)o3)cc2)cc1 | -11% | 35µM* | ? | -2% | / | ?
CCOC(=O)N1CCN(C(=O)C[C@H]2C[C@@]3(C(=O)OC)C(=C[C@H](COCc4ccccc4)O[C@@H]3C)N(Cc3cccc4ccccc34)C2=O)CC1 | / | / | / | / | / | 22µM*
O=C(N/N=C/c1ccccn1)c1[nH]c2ccc([N+](=O)[O-])cc2c1-c1ccccc1 | 3% | 27% | ? | 6% | i | 32µM*
CCN(CC)C(=O)CSCc1cnn(-c2ccccc2)c1-n1cccc1 | -2% | 18µM* | 1% | 6% | i | i
COC(=O)C[C@H]1CC[C@@H]2[C@@H](COc3ccc(NC(=O)C4CCCCC4)cc3C(=O)N2C)O1 | / | / | / | / | / | i
O=C(NC1CCSc2ccccc21)c1cc([N+](=O)[O-])ccc1N1CCOCC1 (configuration not stated) | -37% | 35µM* | -1% | ? | i | i
O=C(Nc1nc(-c2ccc3c(c2)OCCO3)cs1)C1CCCC1 | -10% | 11µM* | -20% | -1% | i | i
CC1CCCC(NC(=O)COC(=O)c2ccc(N(C)C)cc2)C1C (configuration not stated) | 8% | 10µM* | / | 7% | i | i
Cc1ccccc1CN[C@@H]1CC[C@@]23CCCN2C(=O)CCC[C@H]3C1 | / | / | / | / | / | i
Cc1c(C(=O)Nc2ccc(N3CCOCC3)cc2)oc2ccccc12 | 2% | 7.9µM* | -7% | 1% | i | i
Cc1cc(C)nc(/N=c2/ssnc2Cl)c1 | -17% | 2.8µM* | -65% | 9% | i | /
O=C(CCCOc1ccc(Cl)cc1Cl)N/N=C/c1ccccc1 | -1% | 0% | 12% | -4% | i | /
Cc1ccc2nc(-c3ccccc3Cl)cc(C(=O)Nc3cc(C)on3)c2c1 | 21% | 18µM* | 9% | -4% | i | i
CN(C(=O)c1cc2c(=O)n3ccccc3nc2n1C)c1ccccc1 | / | ? | / | -1% | i | i
CCCCN(C(=O)CCn1c(=O)oc2ccccc21)c1ccccc1 | 1% | ? | 8% | -3% | i | i
O=C1c2cccnc2C(=O)N1CO | 1% | 20% | 9% | -1% | i | i
Cc1cccc(N2CCN(C(=O)COc3ccc4c(c3)CCC4)CC2)c1C | 10% | 20% | 8% | 1% | i | /
COCCCN1C(=O)c2[nH]nc(-c3cc(C)cc(C)c3O)c2C1c1ccc(O)c(OC)c1 (configuration not stated) | 0% | 8% | 1% | 0% | i | 40µM*
O=C(O)/C=C/c1cn(-c2ccccc2)nc1-c1ccc2c(c1)OCCO2 | 5% | 1% | -1% | -7% | i | i
O=C(N/N=C\c1ccc([N+](=O)[O-])s1)C1COc2ccccc2O1 (configuration not stated) | -23% | 3.5µM* | 7% | -7% | i | i
Cc1[nH]nc(Nc2ccc(C(C)C)cc2)c1[N+](=O)[O-] | -4% | 13µM* | -10% | 8% | i | i
COc1ccc(Nc2oc(COc3ccc(C)cc3)nc2C#N)cc1 | 12% | 22µM* | / | 10% | i | i
c1ccc(-c2cnc(CSc3ncnc4sccc34)o2)cc1 | 1% | 22µM* | 3% | 1% | i | i
CC1(C(=O)NS(=O)(=O)c2cccc(C#N)c2)CCN1C(=O)C1(c2ccc(Cl)cc2)CCC1 (configuration not stated) | / | 8% | 28µM* | / | i | i
SMILES | Mito fusion act | TDP43 rescue | aSyn rescue | ERG Ets-DNA blk | Abeta yeast res | FUS suppressor
COc1ccc([C@H]2CC(=O)C=C(c3cccc(F)c3OC)C2)cc1 | 14% | 22µM* | 13% | -2% | i | i
O=C(C1CCCN(S(=O)(=O)c2cc(Cl)ccc2Cl)C1)N1CCCC1 (configuration not stated) | -5% | ? | 5% | -5% | i | /
C=CCN1C/C(=C/c2ccccc2)N2C(=O)CC(c3ccccc3)N=C12 (configuration not stated) | / | / | / | / | / | i
Cn1nnnc1N=N/C(=N/Nc1ccccc1)c1ccccc1 | 6% | ? | 3.2µM* | -2% | ? | i
O=C(NC1CC1)c1ccc(CS(=O)(=O)c2c(Cl)cccc2Cl)o1 | -4% | 0% | -29% | 8% | i | i
O=C(CSc1nnc(-c2ccccc2)n1-c1ccc(Cl)cc1)c1ccc(F)cc1 | / | / | / | / | / | i
C=CCCC(=O)N1CCC(C(=O)NC2CCCc3ccccc32)CC1 (configuration not stated) | / | / | / | / | / | i
CCc1cc(C(=O)c2ccccc2)c(N)s1 | -2% | 11µM* | 2% | 0% | i | i
CN(C)c1ccc(/C=C/c2ccnc3ccc(N)cc23)cc1 | / | / | -30% | / | / | /
O=C(C1CCN(S(=O)(=O)N2CCOCC2)CC1)N1CCN(c2ccc(F)cc2)CC1 | 35µM* | -14%[0.397 µM] | -2% | -6% | i | i
CCOC(=O)C1=CCN(S(=O)(=O)c2cccc(Cl)c2)C1c1ccc(Br)cc1 (configuration not stated) | / | 0% | 20µM* | / | i | ?
O=c1ccc(-c2ccccc2)nn1Cc1ccc(Cl)cc1 | / | 20µM* | ? | -12% | i | i
O=C(c1ccco1)c1cn(CCOc2ccc(F)cc2)c2ccccc12 | / | 18µM* | / | 7% | i | i
C=CCc1c(C)nc2nc(SCC(=O)Nc3cccc(Cl)c3)nn2c1C | / | 32µM* | / | 1% | i | i
Cc1cc(C)c2nc(N(Cc3cccnc3)C(=O)c3cccs3)sc2c1 | / | 19% | / | 3% | i | i
O=C(NCCc1ccc(Cl)cc1)c1nnc(Cc2ccc(Cl)cc2)o1 | -4% | 11% | -6% | -5% | i | i

Screening results: PubChem, National Center for Advancing Translational Sciences (NCATS)
